The results in this text go back to PubChem BioAssay (NCI).

Molecules are shown by their SMILES. This is part of a sample that, as a whole, favours compounds with a hit. Of some 83,000 tested, about 20% had one in any assay.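 The test compound was applied at a single concentration to cells in 96-well plates for 48 hours, and percent growth was recorded.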 A number with no mark means an inactive call. Active and inactive are the calls of the source. The calls were made as follows: active = growth percent below 10; inactive = the rest.

Some test systems named below: NCI-H23 lung; NCI-H226 lung; NCI-H322M lung; HOP-62 NSCLC; NCI-H460 lung; HOP-92 NSCLC; NCI-H522 lung; A549/ATCC NSCLC; 786-0 renal; COLO 205 colon; DU-145 prostate; K-562 leukemia; MALME-3M melanoma; MDA-MB-231 breast; RXF 393 renal; SF-268 CNS; SF-295 CNS; SF-539 CNS; UACC-257 melanoma; M14 melanoma.
What all share (test): NCI-60 one-dose screen, 48 h (100 = growth as untreated, 0 = no growth, -100 = all killed)
Holding throughout (conditions): 10 µM unless noted

Regarding `O=C(Cc1ccc(-c2ccc(OCCN3CCOCC3)cc2)cn1)NCc1ccccc1`, the growth in the assay on NCI-H23 lung was 29%; with NCI-H226 lung, 48.8%; in the assay on NCI-H322M lung, 33.1%; in the assay with HOP-62 NSCLC, -3.09% (active); with NCI-H460 lung, 2.01% (active); in the assay on HOP-92 NSCLC, 27.6%. Moreover, the growth was -5.77% (active) in the assay with NCI-H522 lung; 4.91% (active) in the assay with A549/ATCC NSCLC; 24.2% in the assay on 786-0 renal; -65.3% (active) with COLO 205 colon; 8.3% (active) in the assay with DU-145 prostate; 7.04% (active) with K-562 leukemia. The growth in the assay with MALME-3M melanoma is 40.4%; with MDA-MB-231 breast it was 26.7%; in the assay with RXF 393 renal, 29.3%; in the assay on SF-268 CNS, 29.6%; in the assay on SF-295 CNS, 11.7%; with SF-539 CNS, -33.2% (active). Further, the figures for the growth in the assay with UACC-257 melanoma and with M14 melanoma were 8.49% (active) and 0.711% (active), respectively.
In the case of `Cc1cc(Nc2nc(N[C@@H](C)c3ncc(F)cn3)ncc2Cl)n[nH]1`, the growth in the assay on NCI-H23 lung is 69.9%; with NCI-H226 lung, 46.8%; with NCI-H322M lung it was 52.8%; in the assay on HOP-62 NSCLC, 60.3%; with NCI-H460 lung, 81.6%; with HOP-92 NSCLC, 108%. Further, the growth is 68.3% in the assay on NCI-H522 lung; 66.2% in the assay with A549/ATCC NSCLC; 73.8% in the assay on 786-0 renal; 44.1% with COLO 205 colon; 99.5% in the assay on DU-145 prostate; 77.6% in the assay on K-562 leukemia. For the same compound, the growth is 56.4% with MALME-3M melanoma; 83.8% in the assay with MDA-MB-231 breast; 24.4% with RXF 393 renal; 72% in the assay with SF-268 CNS; 94.4% in the assay on SF-295 CNS; 80.8% in the assay with SF-539 CNS. For the same compound, the values for the growth in the assay on UACC-257 melanoma and in the assay with M14 melanoma were 71.1% and 58.7%, respectively.
In the case of `C=CC(=O)N1CCC[C@H](n2c(=O)n(-c3ccc(Oc4ccccc4)cc3)c3c(N)ncnc32)C1`, the growth with NCI-H23 lung was 92.7%; in the assay with NCI-H226 lung, 79.1%; in the assay on NCI-H322M lung it was 19.3%; with HOP-62 NSCLC, 82.8%; with NCI-H460 lung, 96.2%; in the assay with HOP-92 NSCLC, 85.7%. In addition, the growth in the assay with NCI-H522 lung is 11.3%; in the assay with A549/ATCC NSCLC, 58.3%; in the assay on 786-0 renal, 85.3%; in the assay on COLO 205 colon, 93.1%; with DU-145 prostate, 62.4%; with K-562 leukemia, 66.7%. The growth in the assay on MALME-3M melanoma was 98.2%; in the assay with MDA-MB-231 breast it was 99.6%; with RXF 393 renal it was 84.8%; in the assay on SF-268 CNS it was 71.6%; in the assay on SF-295 CNS it was 98.4%; with SF-539 CNS, 104%. In addition, the growth in the assay on UACC-257 melanoma was 62.9%; in the assay on M14 melanoma, 84.1%.
Regarding `Ic1ccccc1-c1ccccc1`, the growth with NCI-H23 lung was 102%; with NCI-H226 lung, 106%; in the assay with NCI-H322M lung, 114%; in the assay with HOP-62 NSCLC it was 100%; in the assay with NCI-H460 lung, 100%; in the assay with HOP-92 NSCLC, 87.3%. Further, the growth was 94.9% in the assay on NCI-H522 lung; 87.9% with A549/ATCC NSCLC; 108% in the assay with 786-0 renal; 96.4% with COLO 205 colon; 114% in the assay with DU-145 prostate; 104% with K-562 leukemia. Moreover, the growth in the assay with MALME-3M melanoma was 95%; in the assay with MDA-MB-231 breast, 102%; in the assay on RXF 393 renal, 105%; with SF-268 CNS, 105%; in the assay with SF-295 CNS it was 122%; in the assay with SF-539 CNS, 108%. Also, the growth with UACC-257 melanoma was 99%; in the assay on M14 melanoma, 103%.
As for `O=S1(=O)OC(c2cc(Cl)c(O)c(Br)c2)(c2cc(Cl)c(O)c(Br)c2)c2ccccc21`, the growth is 103% in the assay on NCI-H23 lung; 104% in the assay on NCI-H226 lung; 112% in the assay on NCI-H322M lung; 99% in the assay with HOP-62 NSCLC; 105% in the assay on NCI-H460 lung; 68.5% in the assay with HOP-92 NSCLC. The growth in the assay with NCI-H522 lung is 70.8%; with A549/ATCC NSCLC, 94.1%; with 786-0 renal, 106%; in the assay on COLO 205 colon, 115%; in the assay with DU-145 prostate, 114%; in the assay on K-562 leukemia, 109%. Moreover, the growth was 115% in the assay on MALME-3M melanoma; 94.8% in the assay with MDA-MB-231 breast; 109% with RXF 393 renal; 106% in the assay on SF-268 CNS; 127% in the assay on SF-295 CNS; 94.6% in the assay with SF-539 CNS. The results for the growth in the assay with UACC-257 melanoma and in the assay with M14 melanoma were 95.4% and 99.4%, respectively.
For `NC(=O)c1c(OCc2c(F)cc(Br)cc2F)nsc1NC(=O)NCCCCN1CCCC1`, the growth is 21.2% in the assay with NCI-H23 lung; 9.08% (active) in the assay with NCI-H226 lung; 15.4% in the assay with NCI-H322M lung; -29.7% (active) in the assay with HOP-62 NSCLC; -23.1% (active) in the assay with NCI-H460 lung; -1.17% (active) with HOP-92 NSCLC. Moreover, the growth with NCI-H522 lung is -61.8% (active); with A549/ATCC NSCLC it was -15.6% (active); with 786-0 renal, -57.2% (active); in the assay on COLO 205 colon it was -78.7% (active); in the assay on DU-145 prostate, 22.6%; in the assay on K-562 leukemia, -46.8% (active). Further, the growth in the assay on MALME-3M melanoma was -79.8% (active); in the assay with MDA-MB-231 breast, -38.1% (active); with RXF 393 renal, -81.9% (active); in the assay with SF-268 CNS, 11.7%; with SF-295 CNS, -81% (active); in the assay on SF-539 CNS, -92% (active). For the same compound, the growth with UACC-257 melanoma was -80.3% (active); with M14 melanoma, -76.1% (active).
As for `COc1ccc(S(=O)(=O)N(C(C)=O)c2ccccc2/C=C/c2cc[n+]([O-])cc2)cc1`, the growth in the assay with NCI-H23 lung is 32.7%; in the assay with NCI-H226 lung, 80.6%; in the assay with NCI-H322M lung it was 39.2%; in the assay on HOP-62 NSCLC it was 10.5%; in the assay with NCI-H460 lung, 3.49% (active); with HOP-92 NSCLC it was 56.6%. Besides, the growth was -26.4% (active) with NCI-H522 lung; 17.5% in the assay on A549/ATCC NSCLC; 26.7% with 786-0 renal; -36.6% (active) in the assay with COLO 205 colon; 16% in the assay with DU-145 prostate; 7.61% (active) in the assay with K-562 leukemia. For the same compound, the growth in the assay on MALME-3M melanoma is 47%; in the assay on MDA-MB-231 breast, 45.6%; in the assay on RXF 393 renal, -5.21% (active); in the assay with SF-268 CNS it was 34.6%; with SF-295 CNS it was 13.7%; in the assay on SF-539 CNS, -30.4% (active). Moreover, the growth in the assay with UACC-257 melanoma was 65.5%; with M14 melanoma, -14.3% (active).
